HP1b chromo inh = blocks HP1-beta chromodomain binding to methylated histone tails; P83916; AlphaScreen HP1-beta / biotin-H3K9me3 peptide binding; Potency, µM (titrated, usually from 114 µM), without a hit: at the top dose activity change, negative = inhibition, hits mostly inhibitors; actives 0.56% (n = 390,000); AID 540317; also: potency is read from the fitted curve at half-maximal effect; nearly all actives have a fitted effect of over 70% in size
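AlphaScreen: HP1-beta (50 nM) preformed 30 min with biotin-H3(1-18)K9me3 peptide (50 nM) in PBS pH 7.4, 0.01% Tween-20. Compound added for 30 min at RT, then streptavidin donor/nickel chelate acceptor beads (10 ug/mL) for 30 min.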
G9a inh-1 = G9a (human) methyltransferase inhibition | Q96KQ7 | G9a H3K9 monomethylation, AlphaScreen, 2 h | Potency, µM (titrated, usually from 102 µM), without a hit: top-dose activity, negative = inhibition, usual class: inhibitors | actives 8.8% (n = 350,000); also: potency is read from the fitted curve at half-maximal effect; % is scaled to controls: 0 for no effect and ±100 for the full control effect; nearly all actives have a fitted effect of over 75% in size
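Readings reflect AlphaScreen signal from monomethyl-H3K9 antibody detection. HMT at 20 nM; substrate b-H3K9 500 nM; cofactor SAM 20 uM; 2 h RT reaction; compounds tested as titrations in qHTS with 15 min preincubation.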
BAZ2B inh = blocks human BAZ2B; Q9UIF8; AlphaScreen BAZ2B-H3K14Ac peptide displacement; Potency, µM (highest dose often 114 µM), for inactives: at the highest dose activity change, negative = inhibition, usual class: inhibitors; actives 4.4% (n = 360,000); AID 504333; also: potency is read from the fitted curve at half-maximal effect; % is scaled to controls: 0 for no effect and ±100 for the full control effect; nearly all actives have a fitted effect of over 60% in size
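BAZ2B (50 nM) with biotin-H3(5-23)K14Ac peptide (50 nM) in PBS pH 7.4, 0.01% Tween-20, preformed 30 min, then compound 30 min at room temperature; top concentration 110uM. AlphaScreen streptavidin donor/nickel chelate acceptor beads (10 ug/mL final), 20 min dark, signal read.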
JMJD2A Tudor = inhibitors of human JMJD2A Tudor domain. O75164. AlphaScreen JMJD2A-Tudor / H3K4me3 peptide binding. Potency, µM (highest dose often 114 µM), inactives show top-dose activity change, negative = inhibition, most hits filed as inhibitors. actives 4.4% (n = 390,000); also: potency is read from the fitted curve at half-maximal effect; % is scaled to controls: 0 for no effect and ±100 for the full control effect; nearly all actives have a fitted effect of over 50% in size
Target sequence (O75164 whole entry, looked up, the tested form may be a part): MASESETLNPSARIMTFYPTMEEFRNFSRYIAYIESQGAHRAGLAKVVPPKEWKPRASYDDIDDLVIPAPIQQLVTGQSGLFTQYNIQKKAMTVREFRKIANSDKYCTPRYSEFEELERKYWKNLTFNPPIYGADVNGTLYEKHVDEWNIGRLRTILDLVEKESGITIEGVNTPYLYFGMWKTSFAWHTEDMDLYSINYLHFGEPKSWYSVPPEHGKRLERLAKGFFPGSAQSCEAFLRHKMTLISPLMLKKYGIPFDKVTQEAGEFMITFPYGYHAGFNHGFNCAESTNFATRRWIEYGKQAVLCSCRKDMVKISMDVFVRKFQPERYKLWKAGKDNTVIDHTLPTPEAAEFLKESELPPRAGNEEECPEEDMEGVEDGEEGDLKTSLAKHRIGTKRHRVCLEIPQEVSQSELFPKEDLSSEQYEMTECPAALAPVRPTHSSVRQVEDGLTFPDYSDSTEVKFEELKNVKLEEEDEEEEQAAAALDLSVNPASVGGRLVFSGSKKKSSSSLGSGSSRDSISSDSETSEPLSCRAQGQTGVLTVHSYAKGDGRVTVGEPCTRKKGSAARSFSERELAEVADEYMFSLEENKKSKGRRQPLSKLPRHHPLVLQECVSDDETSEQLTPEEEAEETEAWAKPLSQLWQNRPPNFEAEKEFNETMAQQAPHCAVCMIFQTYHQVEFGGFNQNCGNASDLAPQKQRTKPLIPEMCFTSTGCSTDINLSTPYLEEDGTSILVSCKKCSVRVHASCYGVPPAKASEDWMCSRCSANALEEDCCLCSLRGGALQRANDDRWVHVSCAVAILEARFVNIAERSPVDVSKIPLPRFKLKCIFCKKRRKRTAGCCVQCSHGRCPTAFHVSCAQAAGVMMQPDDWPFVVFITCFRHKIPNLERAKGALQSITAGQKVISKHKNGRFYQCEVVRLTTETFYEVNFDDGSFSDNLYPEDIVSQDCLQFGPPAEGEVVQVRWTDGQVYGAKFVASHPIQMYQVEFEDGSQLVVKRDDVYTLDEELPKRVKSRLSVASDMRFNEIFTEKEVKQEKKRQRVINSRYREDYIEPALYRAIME
PLK1 PBD inh = PLK1 (human) polo-box domain binding inhibition. AID 720504. actives 2.8% (n = 360,000). Potency, µM, for the others: max response, negative = inhibition, actives largely listed as inhibitors. Plk1 PBD binding of FITC phosphopeptide, fluorescence polarization; also: potency is read from the fitted curve at half-maximal effect; series mostly up to about 57 µM; % is scaled to controls: 0 for no effect and ±100 for the full control effect; nearly all actives have a fitted effect of over 65% in size
ALOX12 inh = blocks human arachidonate 12S-lipoxygenase | purified 12hLO, xylenol orange hydroperoxide absorbance | Potency, µM (titrated, usually from 108 µM), inactives show at the top dose activity change, negative = inhibition, usual class: inhibitors | actives 1.1% (n = 580,000); also: potency is read from the fitted curve at half-maximal effect; % is scaled to controls: 0 for no effect and ±100 for the full control effect
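Hydroperoxide product was detected by ferrous iron/xylenol orange as the 573 to 405 nm absorbance ratio. Arachidonic acid at 40 uM (final) was turned over for 30 min at room temperature by 150 nM human 12hLO, pH 7.0 Hepes buffer, after 15 min compound preincubation.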
JMJD2E inh = JMJD2E (human) demethylase inhibition, confirmation. AID 2677. Potency, µM (series often up to 56.8 µM), for inactives: at the highest dose activity change, negative = inhibition, usual class: inhibitors. Recombinant JMJD2E, FDH-coupled NADH fluorescence (FDH is formaldehyde dehydrogenase). shares compounds with JMJD2A Tudor. actives 93% (n = 140)
FDH inh = counter-screen for JMJD2E inhibitors: Pseudomonas putida formaldehyde dehydrogenase; shares compounds with JMJD2A Tudor; FDH enzyme assay, NADH fluorescence kinetic; Potency, µM (doses to about 56.7 µM), for the others: at the top dose activity, negative = inhibition, usual class: inhibitors; actives 10% (n = 140); AID 2680
G9a inh-2 = confirmation of human histone methyltransferase G9a inhibitors; actives 89% (n = 370); Potency, µM, actives largely listed as inhibitors; shares compounds with JMJD2A Tudor; G9a H3K9 monomethylation, AlphaScreen, 2 h; AID 588344; also: potency is read from the fitted curve at half-maximal effect; nearly all actives have a fitted effect of over 65% in size
RGS4 confirm = inhibits human RGS4, hit validation. actives 80% (n = 25). RGS4 GAP activity, Transcreener GDP fluorescence polarization. AID 602388. shares compounds with JMJD2A Tudor. Potency, µM, most hits filed as inhibitors
An asterisk follows results filed as active; ? = inconclusive; . = not tested or not shown; [ ] = dose if it differs, or a comment. Rows were chosen to be rich in hits. Some 9% of all compounds tested hit in one or more screens of this group. Calls follow the shape of the dose curve; as a rule, active = well fitted curve in the direction sought with a large enough effect; inconclusive = small, poorly fitted or top-dose-only effect, or another doubt; inactive = no such curve, though single readings can be large; an effect the other way counts as inactive or inconclusive.

SMILES | HP1b chromo inh | G9a inh-1 | BAZ2B inh | JMJD2A Tudor | PLK1 PBD inh | ALOX12 inh | G9a inh-2 | others
C[C@@H]1CN([C@@H](C)CO)C(=O)CCCn2nncc2CO[C@@H]1CN(C)S(C)(=O)=O | . | . | . | . | -3% | 0% | .
COc1ccc(Br)cc1CNC(=O)C1CCN(C(=O)N(C)C)CC1 | 20% | 17%[59 µM] | -4% | ? | ? | 5% | .
CCOC(=O)N1CCc2c(sc(NCc3cccc(F)c3)c2C(=O)Nc2ccc(OC)cc2)C1 | -19% | ? | 79µM* | 10µM* | . | ? | 2.3*
Cn1nc(C(=O)Nc2nc(-c3ccccn3)cs2)c2ccccc2c1=O | ? | 4.5µM* | 18µM* | 22µM* | 13µM* | -7% | . | RGS4 confirm=11*
CC(C)n1cnc2cc(NCc3ccco3)ccc21 | 3% | ? | -33%[57.1 µM] | ? | -8% | -1% | 14*
CN(C)c1ccc(NC(=O)c2ccc([N+](=O)[O-])cc2Cl)cc1 | -2% | 2µM* | -19% | -13% | -3% | -6% | 6.3*
COc1ccc(S(=O)(=O)Nc2ccccc2OC)cc1NC(=O)c1[nH]c(C)c(C(C)=O)c1C | . | . | . | . | . | -23% | .
C#CCOCCOCCOCCNc1nc(N2CCN(C(=O)[C@H]([C@@H](C)CC)n3cc(CCC(=O)O)nn3)CC2)nc(N2CCN(C(=O)[C@H](Cc3ccc(O)cc3)n3cc(CCO)nn3)CC2)n1 | 33% | . | . | ? | -3% | ? | .
COC(=O)NC1c2ccccc2Oc2ccc(C)cc21 (stereo not drawn) | 20% | -5% | 6% | 1% | -9% | -5% | .
Cc1cccc(OCCCC(=O)Nc2ccc(N(C)C)cc2)c1 | -15% | 1.8µM* | ? | ? | 0% | -21% | 0.89*
O=C(COC(=O)c1ccccc1)NCCC1=CCCCC1 | 11% | 0% | 0% | -13% | -13% | 9% | .
CC12CCC(=O)N1C(C(=O)Nc1nc3ccc(S(C)(=O)=O)cc3s1)CS2 (stereo not drawn) | 26% | ? | -10% | -10% | -3% | 132% | .
CSc1ccc(NC(N)=S)cc1 | 25% | -25% | -25% | -5% | 5% | -7% | .
COc1ccc(N2CCC(CNC(=O)Nc3ccccc3)C2)cc1 (stereo not drawn) | 45µM* | ? | 50µM* | 18µM* | -3% | ? | 1*
COc1ccc(Br)cc1CNc1ccc(O)cc1 | ? | ? | 40µM* | ? | 30µM* | ? | 3.2*
CCOC(=O)N1CCc2c(sc(NCc3cccc(F)c3)c2C(=O)Nc2ccc(OC)cc2OC)C1 | ? | ? | ? | ? | . | ? | 2.5*
CCc1ccc(C(=O)CC2(O)C(=O)N(Cc3ccc(C)cc3)c3ccccc32)cc1 (stereo not drawn) | ? | 5.6µM* | 10µM* | 40µM* | . | ? | . | RGS4 confirm=24*
Cn1nnc(NC(=S)NC(=O)c2cccs2)n1 | -37% | 0.79µM* | ? | 3.2µM* | -12% | ? | 7.1*
CCOc1ccc(CC(=O)Nc2sc(Cc3ccccc3)cc2C(N)=O)cc1OCC | ? | 2.5µM* | -1% | ? | 17µM* | ? | 6.3*
Cc1ccc2nc(N)[nH]c(=O)c2c1Sc1ccncc1 | . | ? | . | . | . | -26%[22.9 µM] | 11*
Cc1c(C)n(Cc2ccccc2)c2ccc(C(=O)OCCN(C)C)cc12 | ? | ? | 22µM* | 56µM* | -6% | ? | 32*
O=C(Nc1ccc(N2CCCC2)cc1)c1ccccc1F | -7% | 1.8µM* | ? | ? | -15% | -13% | 2.8*
Cc1cc2ccccn2c1C(=O)c1ccc(Cl)cc1 | 85% | 15%[0.501 µM] | 73% | 46% | -7% | 0% | .
C/C(=N/Nc1cc(C(F)(F)F)ccc1Cl)c1ccc(Cl)c(Cl)c1Cl | . | . | . | . | . | -7% | .
COc1ccc(C(=O)O/N=C(\N)c2ccccc2)cc1OC | -5% | 22% | 0% | -3% | 4% | ? | .
SMILES | HP1b chromo inh | G9a inh-1 | BAZ2B inh | JMJD2A Tudor | PLK1 PBD inh | ALOX12 inh | G9a inh-2 | others
COc1ccc(-c2ccc(/C=C3/C(=N)N4C=CSC4=NC3=O)o2)c([N+](=O)[O-])c1 | -5% | ? | ? | ? | -5% | -10% | .
Oc1ccc(NCc2ccc(OCc3ccccc3)cc2)cc1 | ? | 7.9µM* | 40µM* | 56µM* | -9% | 271% | 1.3*
Cc1ccc(S(=O)(=O)N2CCCC(C(=O)NC3CCCC3)C2)cc1Cl (stereo not drawn) | 38% | 9% | -3% | -5% | -16% | -4% | .
Cc1csc(NC(=O)CSc2nc3sc(C)c(C)c3c(=O)[nH]2)n1 | ? | ? | ? | 0%[57.1 µM] | 2.4µM* | ? | 0.89*
COc1cccc(CNC(=O)c2nn(-c3ccccc3Cl)nc2CO)c1 | 19% | -4%[59 µM] | 5% | -22% | . | -8% | .
COc1ccc(-c2nc3c(c(SCC(=O)Nc4ccccc4OC)n2)Cc2cccc(C)c2O3)cc1 | 41% | 1%[59 µM] | -12% | -15% | . | -13% | .
COc1cccc(C(=O)Nc2ccc(N(C)C)cc2)c1OC | ? | ? | 50µM* | 56µM* | -20% | ? | 7.1*
COc1ccc(/C(C)=C(/C#N)c2nc3ccccc3[nH]2)cc1OC | . | . | . | . | . | -1% | .
O=C(Nc1cc(C(F)(F)F)ccc1N1CCOCC1)c1ccc(Br)o1 | 41% | 10%[59 µM] | ? | -14% | -2% | 1% | .
COc1cccc(CNc2ccc(N3CCCCC3)cc2)c1OC | 40µM* | ? | 14µM* | 35µM* | -14% | -40% | 0.89*

Assay outcomes: PubChem BioAssay, National Center for Advancing Translational Sciences (NCATS)
